The values that follow come from PubChem BioAssay (Tox21).

Assay [1] in a line: qHTS assay to identify small molecule agonists of the estrogen related receptor (ERR) signaling pathway from Tox21 library (AID 1224849; calls by dose curve; note: nearly all actives have a fitted effect of over 15% in size). The essentials: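 Reporter cells (ERR, NTP source) treated with Tox21 10K compounds 18 h, 37 C. Readout: ONE-Glo luminescence, 30 min RT.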
A short description of assay [2]: qHTS RealTime-Glo MT Cell Viability Assay in HepG2 cells - 24 hour (AID 1224867). Note: nearly all actives have a fitted effect of over 50% in size. The essentials: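 Cells + NanoLuc/prosubstrate dispensed (600 cells/well) → 5 h at 37 C/5% CO2 → compounds in DMSO transferred → 40 h incubation at 37 C, luminescence read at 0, 8, 16, 24, 32, 40 h.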
The nature of assay [3]: qHTS RealTime-Glo MT Cell Viability Assay in HEK293 cells - 32 hour (AID 1224868). Note: nearly all actives have a fitted effect of over 50% in size. Note: potency is the fitted concentration of half-maximal effect. The essentials: (§1)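 Tox21 10K qHTS, HEK293, 600 cells/well, RealTime-Glo reagent co-dispensed with cells; 5 h preincubation, compound by pintool, 37 C, luminescence at 0–40 h.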
Assay [4] in a line: A CellTox Green Cytotoxicity Assay to monitor cytotoxicity in HEK293 cells - 0 hour (AID 1224869). Note: nearly all actives have a fitted effect of over 50% in size. The essentials:
(§2)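 Homogeneous no-lysis format: HEK293 cell suspension mixed with CellTox Green reagent, seeded, incubated 5 h at 37 C/5% CO2, then dosed by pintool with compound in DMSO.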

The nature of assay [5]: qHTS RealTime-Glo MT Cell Viability Assay in HepG2 cells - 40 hour (AID 1224870). Note: nearly all actives have a fitted effect of over 50% in size. The essentials: (§3)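 HepG2 cells mixed with RealTime-Glo MT reagents (NanoLuc plus cell-permeant prosubstrate) were seeded at 600 cells/well, incubated 5 h at 37 C/5% CO2, then pinned with compounds in DMSO; nonlytic luminescence tracked viability during 40 h treatment.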
A short description of assay [6]: A CellTox Green Cytotoxicity Assay to monitor cytotoxicity in HEK293 cells - 40 hour (AID 1224871). Note: nearly all actives have a fitted effect of over 45% in size. The essentials: as §2
Assay [7] in a line: qHTS RealTime-Glo MT Cell Viability Assay in HEK293 cells - 16 hour (AID 1224872). The essentials:
as §1

A short description of assay [8]: qHTS RealTime-Glo MT Cell Viability Assay in HepG2 cells - 8 hour (AID 1224873). Note: nearly all actives have a fitted effect of over 55% in size. The essentials: as §3
Assay [9] is described as follows: qHTS RealTime-Glo MT Cell Viability Assay in HEK293 cells - 40 hour (AID 1224874). Note: nearly all actives have a fitted effect of over 50% in size. Note: potency is the fitted concentration of half-maximal effect. The note with it: RealTime-Glo luminescence; max response: hits give low values. The essentials:
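Measured as luminescence from the same continuously cultured HEK293 wells at successive time points (0, 8, 16, 24, 32, 40 h) after compound addition. Reagent present from seeding; dosing at 5 h; incubation 37 C.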

Assay [10] in a line: A CellTox Green Cytotoxicity Assay to monitor cytotoxicity in HEK293 cells - 24 hour (AID 1224875). Note: series mostly up to about 77 µM; nearly all actives have a fitted effect of over 45% in size. The essentials: as §2

Unmarked numbers belong to inactive results. Inconclusive results are not listed. Active and inactive are the calls of the source. Unless noted, calls come from the whole dose curve; as a rule, active = well fitted curve in the direction sought with a large enough effect in the repeat runs; inconclusive = weak or mixed curves; inactive = no such curve, though single readings can be large; an effect the other way counts as inactive or inconclusive.
% is set by controls: 0 for no effect and ±100 for the full control effect.

`CCC(C)(C)C1CCC(=O)CC1`: the call in [1], in assay [2], in assay [5] and in assay [8] was inactive. Moreover, the Potency entry in [3], in assay [4], in assay [6], in [7] and in assay [10] was “inactive” in each case. Besides, the max response in [9] is 7.65%.
Consider `CNCc1ccccc1`, for which the result in assay [1], in assay [2], in assay [5] and in assay [8] was inactive. For the same compound, the Potency entry in assay [3], in assay [4], in [6], in assay [7] and in assay [10] was “inactive” throughout. The max response in assay [9] was -3.32%.
With `CC(Cl)COP(=O)(OCC(C)Cl)OCC(C)Cl` (configuration not stated), the compound was classed as inactive in assay [1], in [2], in [5] and in assay [8]. In addition, the Potency entry in assay [3], in assay [4], in [6], in assay [7] and in assay [10] was “inactive” in each case. Also, the max response in [9] was -0.188%.
With `C=CCOCC(CO)(COCC=C)COCC=C`, the compound was called inactive in [1], in assay [2], in assay [5] and in [8]. For the same compound, the Potency result in assay [3], in assay [4], in assay [6], in [7] and in assay [10] was “inactive” each time. For the same compound, the max response in [9] is 0.319%.
Take `O=C(O)c1ccc(OCCN2CCCCC2)cc1`: the outcome in [1], in assay [2], in [5] and in [8] was inactive. Besides, the Potency result in [3], in assay [4], in assay [6], in [7] and in assay [10] was “inactive” throughout. Besides, the max response in assay [9] was 5.16%.
Turning to `O=C(O)CCNC(=O)c1ccccc1`, the compound was classed as inactive in assay [1], in assay [2], in assay [5] and in assay [8]. The Potency result in assay [3], in assay [4], in assay [6], in assay [7] and in [10] was “inactive” in each case. In [9], the max response was -0.231%.
Regarding `CC(=O)OCCCc1ccccc1`, the call in [1], in [2], in [5] and in assay [8] was inactive. For the same compound, the Potency result in [3], in assay [4], in [6] and in [7] was “inactive” throughout. The max response in [9] was 4.03%.
On to `Cc1nc(C)nc(N2C[C@@H](C)N(c3ccnc([C@@H](C)O)n3)[C@@H](C)C2)n1`, for which the call in assay [1], in assay [2], in assay [5] and in [8] was inactive. For the same compound, the Potency entry in assay [3], in [4], in assay [6], in assay [7] and in [10] was “inactive” each time. For the same compound, the max response in assay [9] was 9.39%.
For `CC(C)(CO)[C@@H](O)C(=O)NCCCO`, the compound was classed as inactive in assay [1], in assay [2], in [5] and in assay [8]. Besides, the Potency entry in [3], in [4], in [6], in assay [7] and in assay [10] was “inactive” in each case. Moreover, in assay [9], the max response was 4%.
`O=C(O)/C=C/c1ccccc1`: the compound was classed as inactive in assay [1], in assay [2], in [5] and in assay [8]. Besides, the Potency entry in [3], in assay [4], in [6] and in [7] was “inactive” in each case. Further, in [9], the max response is -8.08%.
In the case of `CC(C)CCC(=O)CCC(C)C`, the result in assay [1], in assay [2], in [5] and in [8] was inactive. Also, the Potency entry in assay [3], in [4], in assay [6] and in assay [7] was “inactive” each time. Also, the max response in assay [9] was 1.42%.
Consider `Cc1ccccc1OCC1CO1` (configuration not stated), for which the call in assay [1], in [2], in assay [5] and in assay [8] was inactive. Besides, the Potency result in assay [3], in [4], in assay [6] and in [7] was “inactive” each time.
In the case of `COc1cccc2sc(N)nc12`, the compound was classed as inactive in assay [1], in assay [2], in [5] and in assay [8]. The Potency result in assay [3], in assay [4], in [6], in assay [7] and in assay [10] was “inactive” throughout. Further, the max response in [9] was -6.71%.
`CC(C)COC(=O)COc1ccc(Cl)cc1Cl`: the call in assay [1], in [2], in [5] and in assay [8] was inactive. The Potency entry in [3], in assay [4], in [6], in assay [7] and in assay [10] was “inactive” in each case. Moreover, in [9], the max response was 6.46%.
On to `CCNC(=O)NCCCOc1cccc(CN2CCCCC2)c1`, for which the outcome in assay [1], in assay [2], in [5] and in [8] was inactive. The Potency result in assay [3], in [4], in assay [6], in assay [7] and in [10] was “inactive” each time. In addition, in assay [9], the max response was -3.36%.
As for `CC(C)(c1ccc(Oc2ccc3c(c2)C(=O)OC3=O)cc1)c1ccc(Oc2ccc3c(c2)C(=O)OC3=O)cc1`, the result in assay [1], in [2], in [5] and in assay [8] was inactive. In addition, the Potency result in assay [3], in assay [4], in [7] and in [10] was “inactive” in each case. In addition, in assay [9], the max response was 19.4%.
As to `CCCCCCCCCOCC1CO1` (configuration not stated), the call in assay [1], in assay [2], in assay [5] and in assay [8] was inactive. The Potency entry in assay [3], in assay [4] and in [7] was “inactive” throughout.
For `C[C@H](CCC(=O)NCC(=O)O)[C@H]1CC[C@H]2[C@@H]3[C@H](O)C[C@@H]4C[C@H](O)CC[C@]4(C)[C@H]3C[C@H](O)[C@]12C`, the outcome in [1], in assay [2], in assay [5] and in assay [8] was inactive. The Potency in assay [3] and in [9] was 9.49 µM (active) in each case. The Potency entry in assay [4], in [6] and in assay [10] was “inactive” throughout.
For `F[Si-2](F)(F)(F)(F)F`, the result in [1], in [2], in [5] and in assay [8] was inactive. In addition, the Potency result in [3], in assay [4], in assay [7] and in assay [10] was “inactive” each time. Besides, the max response in assay [9] was -1.11%.
For the compound `CC(C)C(=O)c1ccccc1`, the compound was called inactive in assay [1], in assay [2] and in assay [5]. Moreover, the Potency result in assay [3], in [4], in assay [6], in assay [7] and in assay [10] was “inactive” in each case.
`COc1ccc(NS(=O)(=O)c2ccc(N)cc2)nn1`: the compound was classed as inactive in assay [1], in assay [2], in assay [5] and in [8]. Besides, the Potency result in [3], in [4] and in assay [7] was “inactive” in each case. The max response in [9] was 3.44%.
`O=C(COCCOCCOCC(=O)Nc1c(I)cc(I)c(C(=O)O)c1I)Nc1c(I)cc(I)c(C(=O)O)c1I`: the result in assay [1], in assay [2], in assay [5] and in [8] was inactive. The Potency result in assay [3], in [4] and in assay [7] was “inactive” each time. For the same compound, the max response in assay [9] is 3.14%.
As for `O=P(O)(O)OCC(O)CO` (configuration not stated), the call in assay [1], in [2], in assay [5] and in assay [8] was inactive. Further, the Potency result in assay [3], in assay [4], in assay [6], in assay [7] and in [10] was “inactive” each time.
